CHX counter – Cycloheximide Counterscreen for Small Molecule Inhibitors of Shiga Toxin; cell reporter, cycloheximide protein synthesis inhibition counterscreen; max response, %; hit rate 12% among 300,000; in the data active means max response mostly above about 13%, no sharp cut-off; inactive means mostly below about 14%; further: read at 38.3 µM for the half of the compounds with a filed dose; 0% is about no effect
Pf growth 48h – Primary qHTS for delayed death inhibitors of the malarial parasite plastid, 48 hour incubation; hit rate 5.9% among 310,000; P. falciparum luciferase growth in erythrocytes, 48 h; Potency, µM (highest dose often 28.7 µM), for inactives: at the highest dose activity change, negative = inhibition, usual class: inhibitors; further: potency means the concentration at half of the fitted maximal effect; on the % scale 0 is the no-effect control and ±100 the full control effect
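Read-out is firefly luciferase luminescence from an integrated reporter in P. falciparum, so falling signal marks reduced parasite growth. Infected erythrocytes were at 2% hematocrit and 0.1% parasitemia (final) in Albumax-supplemented RPMI 1640.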
AMA1-RON2 inh – qHTS for Inhibitors of AMA1-RON; Towards Development of Antimalarial Drug Lead: Primary Screen; Plasmodium falciparum AMA1 (3D7) - RON2 peptide interaction; Potency, µM (top dose mostly 58.2 µM), inactives show at the top dose activity change, negative = inhibition, most hits filed as inhibitors; hit rate 0.2% among 360,000; AlphaScreen AMA1-biotinylated RON2 peptide binding;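 further: potency means the concentration at half of the fitted maximal effect; 0% = vehicle wells and -100% = peptide control; nearly all actives have a fitted effect of over 45% in size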
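AMA1 (3D7) with his tag at 25 nM final met compounds first, then biotinylated RON2 peptide at 25 nM; detection used donor plus acceptor beads, 10 µg/mL apiece, read by AlphaScreen after 30 min at room temperature.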
Shiga inhibitor – A qHTS for Small Molecule Inhibitors of Shiga Toxin | AID 2315, 2010 | Vero cells, Shiga toxin protein synthesis inhibition reporter | hit rate 9.2% among 290,000 | inhibition, % at 38.7 µM; in the data active means inhibition mostly above about 28%, no sharp cut-off; inactive means mostly below about 43%; further: 0% is about no effect
Pf growth 96h – Primary qHTS for delayed death inhibitors of the malarial parasite plastid, 96 hour incubation; hit rate 6.9% among 320,000; Potency, µM (doses to about 28.7 µM), for the others: at the top dose activity change, negative = inhibition, hits mostly inhibitors; P. falciparum luciferase reporter growth, 96 h; further: potency means the concentration at half of the fitted maximal effect; on the % scale 0 is the no-effect control and ±100 the full control effect
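Compounds incubated with erythrocytes infected by luciferase-expressing P. falciparum (2% hematocrit, 0.05% parasitemia final) for 96 hours, 37 C in 5% CO2. Growth inhibition scored as decreased luciferase luminescence.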
SARS PLP yeast – qHTS of Yeast-based Assay for SARS-CoV PLP; AID 485353, 2010; S. cerevisiae expressing SARS-CoV PLpro, growth rescue; Potency, µM (top dose mostly 32.9 µM), for inactives: at the highest dose activity, positive = growth rescue, hits mostly activators; hit rate 0.19% among 330,000; calls by dose curve; further: potency means the concentration at half of the fitted maximal effect; 0% is about no effect; nearly all actives have a fitted effect of over 55% in size
* hit, by the source's call; i = inactive; ? = inconclusive; nt = no result given; [ ] = another dose, or the depositor's remark. Sampled rows, rich in hits. Any-hit rate of the full collection: about 19%. Unless noted, the call rests on the fitted dose curve; in most records, active means well fitted curve in the direction sought with a large enough effect; inconclusive means small, poorly fitted or top-dose-only effect, or another doubt; inactive means no such curve, though single readings can be large; an effect the other way counts as inactive or inconclusive.

SMILES	CHX counter	Pf growth 48h	AMA1-RON2 inh	Shiga inhibitor	Pf growth 96h	SARS PLP yeast
O=C(CC1C(=O)NCCN1Cc1c(F)cccc1Cl)NCc1ccccc1 (stereo not drawn)	-1.7	-18.0%	-14.4%	1.2	0.0%	-1.4%
O=C1C(Cl)=C(N2CCN(c3ccccc3[N+](=O)[O-])CC2)C(=O)c2ccccc21	-4.3	?	?	13.1	8.28µM*	-11.5%
O=C(Nc1c(F)cc(F)cc1Br)c1cccnc1	-1.7	-6.2%	-7.1%	26.9	50.1%	2.6%
CCOC(=O)C1=CC[C@H]2c3c(c4ccccc4n3C)C(=O)C1N2C	nt	20.9%	-5.2%	nt	?	0.7%
COC(=O)N/N=C/c1cn(CCOc2ccc(OC)cc2)c2ccccc12	0.6	7.0%[0.00184 µM]	-17.3%	20.9	?	-0.7%
Cc1oc2c(CN3CCC(C)CC3)c(O)ccc2c(=O)c1-c1ccccc1	3.4	2.94µM*	0.0%	4.1	4.15µM*	-0.2%
O/N=C/c1ccc(OCc2ccccc2)c(Br)c1	39.8*	358.6%	-9.8%[11.6 µM]	65.9*	20.8%	-50.6%
O=C1CC(C(=O)N2CCc3ccccc32)CN1c1ccc(F)cc1 (stereo not drawn)	-2.8	7.0%	5.2%	48.4	19.7%	-2.3%
Oc1ccc2ccccc2c1C=Nc1ccccc1-c1nc2ccccc2[nH]1	42.5*	nt	14.5%	58.8*	?	-24.9%
Cc1cc(-c2ccc(F)cc2)n2ncc(-c3ccccc3)c2n1	nt	nt	12.9%	nt	nt	nt
Cc1c(C=C2C(=O)N(C)C(=S)N(C)C2=O)c2ccccc2n1CC(=O)NCC1CCCO1 (stereo not drawn)	1.0	?	1.7%	-8.8	11.7µM*	3.9%
CN1N=C(C(C)(C)C)CSC1=Nc1ccc(F)cc1	19.0*	?	-0.1%	36.4	10.0%	-0.4%
C[C@H]1COc2cccc(N3CCSCC3)c2S(=O)(=O)N1	nt	nt	2.9%	nt	nt	nt
O=C(CCN1CCCCC1)NCC1OCCc2ccccc21 (stereo not drawn)	-4.0	-12.5%	10.8%	4.1	4.9%	-1.5%
O=C(NCCN1C(=O)S/C(=C\c2cccnc2)C1=O)c1ccc([N+](=O)[O-])s1	nt	-10.7%	17.8%	nt	51.4%	nt
C[C@H]1CN([C@@H](C)CO)C(=O)c2cc(C#CCC3CCCC3)cnc2O[C@@H]1CN(C)C(=O)CC1CC1	nt	nt	-21.0%	nt	nt	nt
COc1cccc(C(=O)C2CCCN(Cc3ccccn3)C2)c1 (stereo not drawn)	-2.2	?	81.0%	3.2	19.5%	0.5%
Cc1cc(NC(=O)CCN2CCCCC2)ccc1Br	-2.3	10.0%	5.0%	1.2	2.62µM*	-9.5%
N/C(=N\OS(=O)(=O)c1ccc2ccccc2c1)c1ccccn1	6.2	5.3%	59.2%	15.8	25.0%	1.6%
CC(C)N(C(=O)CSc1ncnc2sc(-c3ccccc3)cc12)C(C)C	3.0	23.3%	-0.1%	-11.8	nt	14.2%
COC(=O)Cc1cccc2c(=O)c3ccccc3oc12	-2.6	0.6%	-7.0%	21.9	4.5%	-0.2%
CCS(=O)(=O)c1ncc(CO)n1CCc1ccccc1	-0.4	4.3%	18.3%	-8.6	?	-9.1%
Cc1ccc(-c2oc3ncnc(N)c3c2-c2ccc(C)cc2)cc1	1.6	7.38µM*	0.0%	-10.2	9.7%	24.3%
Cc1cc(/C=C2/NC(=O)N(Cc3ccccc3F)C2=O)c(C)n1C	-7.4	10.4µM*	-5.0%	-4.7	10.4µM*	-9.5%
CCCCOC(=O)c1ccc(NC(=O)C(CCS(C)(=O)=O)NC(C)=O)cc1 (stereo not drawn)	-3.2	56.2%	13.4%	-9.4	5.22µM*	11.6%
SMILES	CHX counter	Pf growth 48h	AMA1-RON2 inh	Shiga inhibitor	Pf growth 96h	SARS PLP yeast
COC(=O)c1ccc(OCC2c3cc(OC)c(OC)cc3CCN2C(=O)c2ccco2)cc1 (stereo not drawn)	10.0	14.7µM*	-14.4%	-17.2	?	-19.1%
CC(C)(C)OC(=O)N1CCN(C(=O)c2cccnc2Cl)CC1	-3.2	5.9%	10.3%	-6.6	0.0%	-0.2%
CCN(CC)CCN1C(=O)c2oc3ccccc3c(=O)c2C1c1ccccc1 (stereo not drawn)	34.6*	?	8.9%	35.0	?	3.1%
CCCCc1cc(=O)oc2c(CN3CCN(C)CC3)c(O)ccc12	4.8	11.7µM*	-0.9%	6.4	?	1.1%
CCN1C(=S)SC(=O)C1=C1C=C(C)N(CCO)C(C)=C1	70.6*	nt	0.8%	125.0*	27.3%	0.5%
COc1cccc(C(=O)C2CCCN(C3CCOCC3)C2)c1 (stereo not drawn)	-2.1	-2.2%	7.7%	2.3	2.33µM*	-0.4%
Cc1cccc(-c2nnc(NC(=O)c3ccco3)s2)c1	20.6*	60.5%	8.0%	21.9	9.2%	-5.1%
Cc1nn(Cc2ccc(F)cc2)c2sc(C(=O)Nc3nccs3)cc12	-3.1	?	66.6%	-2.4	?	1.0%
COc1ccc(NC(C)C(=O)N/N=C/c2ccccc2OCc2ccc(Br)cc2)cc1 (stereo not drawn)	34.7*	9.28µM*	-28.5%	144.5*	67.2%	5.5%
Clc1c2c(nc3ccccc13)CCC2	-1.9	18.5%	-10.8%	-6.4	-13.7%	6.6%
COCCn1c(=NC(=O)c2cc3ccccc3oc2=O)sc2cc(S(N)(=O)=O)ccc21	7.4	-17.8%	-9.8%	1.8	5.1%	-4.4%
CCCCN(C(=O)c1cc(Cl)nc2ccccc12)c1c(N)n(CCCC)c(=O)[nH]c1=O	nt	?	0.7%	nt	-11.3%	2.2%
CC(C)n1ncc2c(C(=O)NCCOc3ccccc3F)cc(C3CC3)nc21	nt	nt	1.9%	nt	nt	-6.6%
O=C(Oc1ccccc1)c1cc(O)c(O)c(O)c1	nt	nt	39.8µM*	nt	nt	nt
O=[N+]([O-])c1ccc2[nH]c(O)c(N=NC3CCS(=O)(=O)C3)c2c1 (stereo not drawn)	-0.5	17.2%	27.6%	-2.5	24.0%	-5.3%
CC(=O)c1ccc(NC(=O)CC23CC4CC(C2)CC(n2nnc(C)n2)(C4)C3)cc1	5.2	?	-0.6%	17.9	3.3%	5.0%
COc1cc(Cl)ccc1OCc1cc(C(=O)NC(C)Cc2cnccn2)no1 (stereo not drawn)	41.7*	25.7%	0.1%	70.2*	-0.4%	-1.0%
NS(=O)(=O)c1cccc(NC(=O)Nc2ccc(Cl)cc2)c1	35.9*	-13.2%	8.6%	87.0*	15.6%	-1.9%
O/N=C/c1ccc(OCc2ccccc2)c(Cl)c1	37.1*	258.8%	-16.2%	75.5*	9.4%	-32.0%
CCOC(=O)C1(CCOc2ccccc2)CCN(Cc2cnc(SC)nc2)CC1	-2.3	10.0%	?	-9.6	-15.6%	-0.6%
COc1ccc(SC[C@H](Cc2ccccc2)N2CC[C@@H](NC(=O)OCc3ccccc3)CCC2=O)cc1	nt	7.38µM*	-8.4%	nt	?	-16.0%
O=c1c2ccccc2nc(-c2cccc(Cl)c2)n1O	-1.7	0.0%	10.2%	-11.8	59.3%	-24.7%
CC(=O)c1cccc(NC(=O)/C=C/c2ccc(S(=O)(=O)N3CCOCC3)cc2)c1	nt	nt	-10.3%	nt	nt	0.6%

High-throughput results as filed in PubChem BioAssay.
